# An excerpt weighted towards active compounds, which were near 2.6% of everything screened.
# HSP90 refold inh: inhibitors of HSP90 luciferase refolding in rabbit reticulocyte lysate; inhibition, % at 5.6 µM; luciferase refolding luminescence, 3 h; 0.91% of 290,000 active;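 active = inhibition above the screen-wide mean plus 3 SD, computed separately per campaign, cut at about 16% in these data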;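 also: 0% = DMSO wells and 100% = 60 µM geldanamycin wells; inhibitors lower the luminescence because luciferase stays unfolded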
# LGR2 antag: blocks bursicon-induced cAMP signaling via Drosophila LGR2. HEK293 LGR2, CRE-luciferase, bursicon-stimulated, 4 h. AID 720647. inhibition, % at 9.99 µM. 0.35% of 380,000 active;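 active = drop in luminescence signal, shown as inhibition above about 50% in the replicate tests, limit read from the data, passing the limit was not always enough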;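 also: agonist challenge used bursicon conditioned medium at about half maximal strength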
# aDG glyco up: alpha-DG glycosylation activation; 0.22% of 360,000 active; Pro5-aDG cells, alpha-DG glycosylation AlphaScreen (IIH6); 0% Pro5, 100% B10-LARGE cell signal; activation, % at 10 µM;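 active = activation of at least 8% versus controls, or a plate z-score of at least 8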;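 also: Pro5 are CHO cells carrying HIG-tagged alpha-DG that lacks glycosylation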
# LMP1 NFkB inh: Epstein-Barr LMP1 NF-kappaB reporter inhibition | LMP1-induced NF-kappaB luciferase reporter cells, luminescence | inhibition, % at 12.5 µM | 0.69% of 350,000 active; in the data active = inhibition above about 41%;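 also: 0% = neutral control wells and 100% = reference inhibitor control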
# TWEAK Fn14 block: TWEAK-Fn14 signaling inhibition. 2% of 360,000 active. TWEAK-stimulated Fn14 reporter cells, luciferase luminescence, 8 h. inhibition, % at 10 µM; in the data active = inhibition above about 50%
# TROY signal inh: blocks TROY-dependent signaling in reporter cells; inhibition, % at 10 µM; AID 1347056; Q293 LMP1-TROYcd NF-kB luciferase reporter, 4 h; 0.98% of 360,000 active;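 active = compounds whose plate-normalised and pattern-corrected inhibition of the luciferase reporter signal at the single screening dose is 50% or more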
# Active calls of the source: *; ? = inconclusive; · = not tested or not shown; ! = not active in a repeat.
SMILES,HSP90 refold inh,LGR2 antag,aDG glyco up,LMP1 NFkB inh,TWEAK Fn14 block,TROY signal inh
Cc1ccc(S(=O)(=O)N2CCOCC2)cc1NC(=O)CN1CCN(c2ccc(O)cc2)CC1,1.2,-13.4,-0.1,4.6,78.4*,49.2
O=C1C(Cl)=C(NCCN2CCCCC2)C(=O)c2ccccc21,2.8,·,-0.8,13.0,92.9*,53.6*
Cc1cc(/C=N/NC(=O)c2ccccc2F)c(C)n1-c1ccccc1,6.0,-95.1,0.0,-28.2,17.2,-10.0
CC(Oc1ccc(Br)cc1)C(=O)Nc1nc(-c2ccccn2)cs1 (configuration not stated),4.0,16.7,3.0,29.1,-50.7,61.2*
C/C=C/c1ccc2c(c1)O[C@@H](CN(C)C(=O)C1CCC1)[C@H](C)CN([C@@H](C)CO)S2(=O)=O,·,3.1,·,·,·,·
N#CC(=C=[N-])c1nc2ccccc2nc1-[n+]1cccc(NC(=O)c2ccc(F)cc2)c1,0.5,5.3,·,·,·,·
O=C(NC1CCCCC1)N1CC(=O)N2[C@H](CO)[C@H](c3ccc(/C=C/c4ccccc4)cc3)[C@@H]2C1,·,8.3,·,·,·,·
N#Cc1ccccc1CSc1ccc(-c2nc3ccccc3[nH]2)cn1,4.9,·,2.0,-9.8,59.2*,58.9*
C[C@@H]1CN([C@H](C)CO)C(=O)c2cc(NC(=O)CCN3CCOCC3)ccc2O[C@@H]1CN(C)Cc1ccc2c(c1)OCO2,·,24.9,·,·,·,·
CCOC(=O)NC(=O)/C(C#N)=N\Nc1ccc(Cl)cc1,0.0,·,-0.4,1.6,-0.6,-5.9
O=C(C[C@@H]1C=C[C@@H](NC(=O)Nc2cc(F)ccc2F)[C@@H](CO)O1)NCc1ccc2c(c1)OCO2,·,6.0,·,·,·,·
C[C@@H]1CN([C@H](C)CO)C(=O)c2cc(-c3ccccc3F)cnc2O[C@@H]1CN(C)C(=O)C1CC1,·,-0.5,·,·,·,·
Cc1ccc(S(=O)(=O)Nc2ccc3c(c2)C(=O)N([C@H](C)CO)C[C@H](C)[C@@H](CN(C)S(=O)(=O)c2ccc(Cl)cc2)OCCCC[C@@H](C)O3)cc1,·,-1.1,·,·,·,·
O=c1c(Cl)c(Cl)cnn1Cc1ccc(F)cc1,4.8,?,0.3,-9.0,80.5*,1.9
Cc1cc(C)c2ccc(N)nc2c1O,-2.2,·,-0.6,1.8,68.8*,8.6
N#C/C(=C\c1coc2ccccc2c1=O)C(N)=S,-1.0,5.4,-0.1,-5.7,23.3,8.0
COC(=O)Nc1ccc(S(=O)(=O)N2CCCc3ccccc32)cc1,1.8,·,-0.1,15.9,52.8*,27.9
Cc1oc(-c2cc(F)ccc2F)nc1CN1CCC(C(=O)N2CCOCC2)CC1,-2.7,6.3,0.1,-6.2,-1.7,3.4
CCCc1cc(C(=O)Nc2sc3c(c2C#N)CCC3)no1,-1.3,-22.8,-0.1,-5.0,99.9*,-27.7
CCCCCCCCCCCCCCCC[n+]1cccc(C(=O)N(CC)CC)c1,0.6,-2.0,0.9,4.3,-15.5,57.0*!
O=[N+]([O-])c1ccc(Sc2cccc3cccnc23)c([N+](=O)[O-])c1,1.9,37.1,-0.4,-98.1,64.4*,25.0
O=[N+]([O-])c1ccc(/C=N\NS(=O)(=O)c2ccc(F)cc2)o1,-1.5,-4.7,0.0,-1.9,84.4*,19.5
O=C(Nc1ccc(S(=O)(=O)N2CCOCC2)cc1)c1ccc([N+](=O)[O-])cc1Cl,-2.7,-10.0,0.1,-6.2,-35.2,-4.0
COc1cccc(/C=C/c2ccc3cccc(O)c3n2)c1,-2.3,-67.7,-0.1,-4.3,83.5*,50.2*
N#C/C(=C(/O)COC(=O)CCC1CCCCC1)c1nc2ccccc2[nH]1,-1.0,·,1.1,-7.3,89.2*,-10.3
O=c1c(Cl)c(Cl)cnn1Cc1nnc(-c2ccccc2Br)o1,-0.2,103.4*,-0.6,-106.6,92.0*,64.4*
O=C1/C(=C/c2cccc(Br)c2)SC(=S)N1CCC(=O)N(CCO)c1ccccc1,13.3,?,0.1,-1.8,86.1*,34.6
N=P(N1CCOCC1)(N1CCOCC1)C12CC3CC(CC(C3)C1)C2,0.5,·,-0.1,4.1,81.0*,·
COc1ccc(CC(=O)Nc2cccc(-c3nnc(-c4ccco4)o3)c2)cc1,-0.5,·,0.2,11.9,33.2,-31.0

# High-throughput results deposited in PubChem BioAssay by several laboratories.
